Tau fluor cs = Counterscreen qHTS for Inhibitors of Tau Fibril Formation, Fluorescence Polarization | tau K18 P301L Alexa594 fluorescence, heparin fibrillization | Potency, µM (top dose mostly 57.7 µM), inactives show at the top dose activity change, negative = decrease | hit rate 0.93% among 280,000; note: potency is the fitted concentration of half-maximal effect; nearly all actives have a fitted effect of over 55% in size
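Human tau K18 P301L (15 uM unlabeled, 0.24 uM Alexa 594-labeled) in 100 mM sodium acetate pH 7 with 20 uM heparin, 6 hr at 37 C. ThT 30 uM added, 1 hr ambient; Alexa 594 FP and total fluorescence read at 555/632 nm.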
Sfp inh = qHTS Assay for Inhibitors of Bacillus subtilis Sfp phosphopantetheinyl transferase (PPTase); 4'-phosphopantetheinyl transferase ffp (Bacillus subtilis), Q9F4F7; Biochemical Sfp PPTase activity, qHTS; Potency, µM, inactives show largest response in the series, negative = inhibition, actives largely listed as inhibitors; hit rate 3.5% among 310,000;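 note: the enzyme is Sfp with the accession as filed and its product quenches rhodamine fluorescence; potency is the fitted concentration of half-maximal effect; 0% = enzyme reaction without inhibitor and -100% = no enzyme wells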
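Reaction rates are the 30-min fluorescence difference (ex 525, em 598 nm) in wells containing 15 nM Sfp, 5 uM rhodamine-CoA and 12.5 uM BHQ-2-YbbR at pH 7.6 with 10 mM MgCl2.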
JMJD2E inh = qHTS Assay for Inhibitors of Human Jumonji Domain Containing 2E (JMJD2E); Lysine-specific demethylase 4E (Homo sapiens), B2RXH2; JMJD2E catalytic domain, FDH-coupled NADH fluorescence (FDH is formaldehyde dehydrogenase); Potency, µM (titrated, usually from 57.1 µM), for inactives: top-dose activity change, negative = inhibition, most hits filed as inhibitors; hit rate 1.6% among 230,000; AID 2147, 2009; active = well fitted inhibition curve with a large enough effect, not every such curve was filed as active; inconclusive = small, poorly fitted or top-dose-only effect, or another doubt; inactive = no such curve, though single readings can be large or run the other way;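 note: potency is the fitted concentration of half-maximal effect; 0% = wells with enzyme and -100% = buffer wells without enzyme; nearly all actives have a fitted effect of over 50% in size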
Target sequence (B2RXH2 1-337 limits assumed): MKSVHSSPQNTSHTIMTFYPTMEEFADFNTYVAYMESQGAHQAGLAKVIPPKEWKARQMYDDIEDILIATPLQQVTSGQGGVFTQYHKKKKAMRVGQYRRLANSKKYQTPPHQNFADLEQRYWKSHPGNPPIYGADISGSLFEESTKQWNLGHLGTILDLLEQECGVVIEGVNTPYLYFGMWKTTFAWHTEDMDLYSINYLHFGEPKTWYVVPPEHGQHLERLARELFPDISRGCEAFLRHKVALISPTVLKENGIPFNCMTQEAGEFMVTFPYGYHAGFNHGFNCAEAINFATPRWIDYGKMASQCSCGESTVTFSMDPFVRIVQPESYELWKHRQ
Tau ThT inhib = qHTS for Inhibitors of Tau Fibril Formation, Thioflavin T Binding; Microtubule-associated protein tau (Homo sapiens), P10636; recombinant tau K18 P301L (four-repeat tau fragment), heparin-induced fibrillization, ThT fluorescence; Potency, µM (doses to about 57.4 µM), for inactives: top-dose activity, negative = inhibition, hits mostly inhibitors; hit rate 2.1% among 270,000; AID 1460, 2008; note: potency is the fitted concentration of half-maximal effect; nearly all actives have a fitted effect of over 55% in size
Target sequence (P10636 561-689 P618L limits assumed): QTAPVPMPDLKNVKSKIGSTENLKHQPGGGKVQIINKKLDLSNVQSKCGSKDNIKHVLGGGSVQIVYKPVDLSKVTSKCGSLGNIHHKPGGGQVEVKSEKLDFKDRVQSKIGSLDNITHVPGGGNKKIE
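Recombinant human tau K18 fragment […] carrying P301L, 15 uM unlabeled plus 0.24 uM Alexa 594-labeled, was fibrillized with 20 uM heparin in 100 mM sodium acetate pH 7 for 6 hr at 37 C; 30 uM ThT fluorescence read after 1 hr.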
Tau FP inhib = qHTS for Inhibitors of Tau Fibril Formation, Fluorescence Polarization; Potency, µM (highest dose often 57.7 µM), for the others: at the highest dose activity, negative = inhibition, most hits filed as inhibitors; Microtubule-associated protein tau (Homo sapiens), P10636; K18 P301L tau heparin fibrillization, Alexa594 FP, 6 h; hit rate 0.39% among 280,000; note: potency is the fitted concentration of half-maximal effect; nearly all actives have a fitted effect of over 55% in size
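Quantitative HTS format: compounds meet 15 uM recombinant K18 P301L tau and Alexa 594-tau tracer in 100 mM sodium acetate pH 7; 20 uM heparin triggers fibrillization at 37 C over 6 hr; FP gives the signal.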
Coupling enz = qHTS Assay for Inhibitors of Fructose-1,6-bisphosphate Aldolase from Giardia Lamblia: Coupling assay counterscreen | coupling enzyme system counterscreen, AmpLite Red fluorescence | hit rate 0.67% among 290,000 | activity change, negative = inhibition, % at 58.2 µM, hits read low | AID 2472, 2010; in the data active = activity change below about -30%
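Fluorescence at 525 nm excitation and 598 nm emission measured inhibition of the coupled detection system without aldolase. Compounds (at 57.5 uM final) were preincubated 10 min at room temperature with coupling enzyme reagent before a 20 min substrate/AmpLite Red step.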
* marks the source's active call; other numbers are inactive results; ? = inconclusive; . = not tested or not shown; [ ] = dose if it differs, or a comment. This is a sample that favours compounds with a hit; in the whole collection about 5.3% have one here. Unless noted, calls come from the whole dose curve; as a rule, active = well fitted curve in the direction sought with a large enough effect; inconclusive = small, poorly fitted or top-dose-only effect, or another doubt; inactive = no such curve, though single readings can be large; an effect the other way counts as inactive or inconclusive. Unless noted, % is set by controls: 0 for no effect and ±100 for the full control effect.

SMILES	Tau fluor cs	Sfp inh	JMJD2E inh	Tau ThT inhib	Tau FP inhib	Coupling enz
CC1=C/C(=C\c2ccc3c(c2)OCO3)C(=O)S1	-15%	-25%	-24%	6.3µM*	-13%	0
Cc1ccc2c(CNC3CCC(C)CC3)c(C(=O)O)n(Cc3cccc(F)c3)c2c1 (centres undefined)	-8%	.	.	-3%	-4%	.
Brc1ccccc1/C=N/Nc1ccc2ccccc2n1	?	40µM*	-5%	?	8%	0
Cc1nnc(SCC(=O)Nc2cccc(C(F)(F)F)c2)n1Cc1ccco1	-3%	40µM*	9%	9%	-3%	2
c1cc(SSc2ccncc2)ccn1	.	35µM*	.	.	.	-1
Cc1ccc(C)c(N(Cc2cc3ccc(C)cc3[nH]c2=O)C(=O)c2ccco2)c1	-8%	-16%	?	-11%	-1%	5
COc1ccc(Nc2ccccc2N)cc1	-23%	-30%	10µM*	?	?	0
CCOC(=O)Cn1nnnc1CN(Cc1ccc(OC)cc1)Cc1cc2cc(CC)ccc2[nH]c1=O	-14%	18µM*	?	-9%	5%	-24
Cc1cc(N=Cc2c(O)n(-c3ccc4c(c3)OCO4)c(=O)c3ccccc23)ccn1	?	?	?	?	-4%	-2
Cc1[nH]c2ccccc2c1NC(=O)CN1CCN(C(=O)c2ccco2)CC1	-1%	45µM*	-1%	1%	0%	-16
COC(=O)[C@@H]1[C@@H]2C[C@H]3c4[nH]c5cc(OC)ccc5c4CCN3C[C@@H]2C[C@H](OC(=O)c2cc(OC)c(OC)c(OC)c2)[C@H]1OC	.	9%	10µM*	.	.	-7
O=C(NCCc1nc2ccccc2n1Cc1ccc(Cl)cc1Cl)c1ccco1	-14%	.	.	?	1%	.
CCCCOc1ccc(NC(=O)CSc2ccc(C(=O)O)cn2)cc1	0%	.	.	1%	3%	.
O=C(CNC(=O)C(c1ccccc1)c1ccccc1)N/N=C/c1ccc(O)cc1O	?	17%	20µM*	?	6%	3
CCC(CC)C(=O)N1CCc2cc(OC)c(OC)cc2C1COc1ccc(C(=O)OC)cc1 (centres undefined)	-8%	.	.	-11%	1%	.
CCc1ccc(CN(Cc2cn[nH]c2-c2ccc(OC)cc2)C(=O)Nc2ccc(Br)cc2)cc1	-16%	.	.	?	4%	.
CC(C)c1ccc(NS(=O)(=O)c2ccc3nc(-c4ccccc4)[nH]c3c2)cc1	?	.	.	?	10µM*	.
Fc1ccc(-n2[nH]nnc2=S)cc1N1CCCC1	-6%	79µM*	?	-8%	-2%	9
O=[N+]([O-])c1ccc(S(=O)(=O)Nc2ccc(-c3csc(-c4ccccc4)n3)cc2)cc1	8.9µM*[quencher]	15%	4%	?	-7%	-1
NC(=O)c1sc2nccc(Nc3ccccc3)c2c1N	-16%	40µM*	?	-9%	-10%	0
CCCCCCCCCCC1=C(C)C(=O)C(OC)=C(OC)C1=O	-22%	-16%	.	?	12%	-44*
Cc1ccc(NC(=O)CN2C(=O)N/C(=C/c3ccccc3OCc3cccc(C(=O)O)c3)C2=O)cc1	.	89µM*	.	.	.	12
CC(=O)OCC(NC(=O)C(C)NC(=O)OC(C)(C)C)C1OC(n2cc(F)c(=O)[nH]c2=O)C(OC(C)=O)C1OC(C)=O (centres undefined)	.	21%	.	.	.	2
COC(=O)C/C=C\[C@@H](C)[C@@H](/C=N\OC[C@@H](C)[C@H](OCc1ccccc1)C(C)C)OC	-7%[11.6 µM]	9%	.	-3%[11.5 µM]	-3%[11.6 µM]	-1
CCn1c(-c2cc3c(C(F)(F)F)nn(C)c3s2)n[nH]c1=S	-10%	71µM*	?	-9%	-12%	5
SMILES	Tau fluor cs	Sfp inh	JMJD2E inh	Tau ThT inhib	Tau FP inhib	Coupling enz
O=C(Nc1ccc2c(c1)N(Cc1ccccc1)C(=O)c1ccccc1S2)NC1CC1	?	-7%	12%	6%	22µM*	2
N#CC1=C(SCC(=O)NC2CC2)NC(=O)C(C#N)C12CCCCC2 (centres undefined)	5%	18%	2%	-1%	4%	3
COc1ccc(/C=C\C(=O)NCC(=O)N/N=C/c2ccc(O)cc2O)cc1	-26%	4%	7.1µM*	?	2%	6
CC(=O)OCC1=C(C(=O)O)N2C(=O)C(NC(=O)c3ccc(COc4ccc(Cl)cc4)o3)C2SC1 (centres undefined)	-11%	-16%	1%	?	?	1
COCCCNC(=S)NNC(=S)Nc1ccccc1	-7%	45µM*	-3%	-18%	2%	3
CCOc1ccc(NC(=O)CSc2oc(-c3ccc(F)cc3)nc2S(=O)(=O)c2ccc(C)cc2)cc1	-23%	.	.	-6%	-21%	.
NC(=O)c1c(NC(=O)CCCC(=O)O)sc2c1CCCCCC2	-1%	79µM*	-5%	4%	-2%	6
COc1ccc(CCNC2=C(Cl)C(=O)N(CCc3ccccc3)C2=O)cc1OC	-17%	-13%	-3%	?	8%	-1
CCN(CC)S(=O)(=O)c1cc(NC(=O)COC(=O)c2sc3ccccc3c2Cl)ccc1C	-29%	30%	-14%	13%	?	0
CCn1c(C)c(C(C)=O)c(N2CCN(c3ccccc3)CC2)nc1=S	-19%	56µM*	?	22µM*	?	-16
CCOC(=O)c1cc2c(=O)n3ccccc3nc2n(Cc2ccco2)c1=NC(=O)c1ccc(OC)cc1	-7%	?	?	?	3%	1
O=c1[nH]c2c(s1)C(c1ccc(O)cc1)C1C3CCC(C3)C1S2 (centres undefined)	-23%	50µM*	-9%	?	6%	-1
CCCN1CCC(=O)N(C(CSc2ccc(C)cc2)CC(C)C)CC1 (centres undefined)	.	1%	.	.	.	0
COc1ccc(-c2noc(CSc3nnc(C)n3-c3ccc(F)cc3)n2)cc1	-12%	.	.	-12%	6%	.
O=C(NC(=S)Nn1cnnc1)c1ccccc1Cl	-4%	40µM*	-2%	-9%	-8%	-2
CCSC1=NC2(CCCCC2)Nc2sc3c(c21)CCCC3	?	40µM*	?	28µM*	?	-3
CCOc1ccc(S(=O)(=O)N(C(C)=O)c2ccc3oc(C)c(C(=O)OC)c3c2)cc1	-26%	.	.	?	2%	.
O=C(NCCCN1CCN(c2ccc(F)cc2)CC1)c1cc2c(Cl)nc3ccccc3c2s1	?	.	.	4%	-15%	.
